# About 79,000 compounds went through this panel and 15% of them were active in at least one assay; those are over-represented in the sample as a whole. A number with no mark means an inactive call. Active and inactive are the calls of the source. No stated cut-off is given here; in the data, active means growth inhibition above about 70%; inactive means the rest.
# What was measured:
# [1] = NCI Yeast Anticancer Drug Screen. Data for the rad52 strain (AID 147);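 further: 0% = growth of vehicle-treated control cultures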; conditions: S. cerevisiae rad52 mutant growth inhibition, stronger effect = higher value
# Outline: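 Read-out: growth inhibition versus vehicle-treated controls. Cells were a DNA repair-deficient yeast strain treated with compounds.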
# [2] = NCI Yeast Anticancer Drug Screen. Data for the wt1 strain (AID 149);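 further: 0% = growth of vehicle-treated wt1 cultures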; conditions: S. cerevisiae wt1 strain (SPY 50644) growth inhibition, stronger effect = higher value
# Outline: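 Using yeast strain wt1, compound-induced growth inhibition was determined against vehicle-treated cultures.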
# [3] = NCI Yeast Anticancer Drug Screen. Data for the rad50EPP+ strain (AID 151);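 further: 0% = growth of vehicle-treated control cultures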; conditions: S. cerevisiae rad50 mutant strain, stronger effect = higher value
# Outline: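 Growth inhibition read against vehicle controls in rad50EPP+ yeast, a strain altered in DNA damage repair, after compound exposure.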
# [4] = NCI Yeast Anticancer Drug Screen. Data for the mgt1 strain (AID 153); conditions: S. cerevisiae mgt1 mutant growth inhibition, stronger effect = higher value
# Outline: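 mgt1 yeast grown with test compound; read-out is growth inhibition versus vehicle-treated cultures.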
# [5] = NCI Yeast Anticancer Drug Screen. Data for the rad50 strain (AID 155);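 further: 0% = growth of vehicle-only cultures of the same strain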; conditions: S. cerevisiae rad50 strain growth inhibition, stronger effect = higher value
# Outline: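 Relative growth inhibition (compound vs vehicle) was measured in yeast with a defined repair-gene alteration.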
# [6] = NCI Yeast Anticancer Drug Screen. Data for the mec2-1 strain (AID 157); conditions: S. cerevisiae mec2-1 strain, stronger effect = higher value
# Outline: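 Yeast mec2-1 mutant treated with compound. Readout: growth inhibition vs vehicle controls.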
# [7] = NCI Yeast Anticancer Drug Screen. Data for the sgs1 mgt1 strain (AID 161);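 further: 0% = growth of cultures given vehicle only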; conditions: S. cerevisiae sgs1 mgt1 strain, stronger effect = higher value
# Outline: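 Inhibition of yeast growth, normalised to vehicle-treated controls, is reported for a strain bearing genetic alterations in DNA damage repair.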
# [8] = NCI Yeast Anticancer Drug Screen. Data for the cln2 rad14 strain (AID 165);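 further: 0% = growth equal to vehicle treated cultures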; conditions: S. cerevisiae cln2 rad14 strain, stronger effect = higher value
# Outline: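 cln2 rad14 yeast strain; compound exposure; growth inhibition read vs vehicle controls.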
# [9] = NCI Yeast Anticancer Drug Screen. Data for the bub3 strain (AID 167); conditions: S. cerevisiae bub3 mutant strain, stronger effect = higher value
# Outline: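 Screening used yeast with an engineered genetic alteration affecting cell cycle control. Compound-exposed cultures were compared with vehicle cultures, and reduced growth was taken as inhibition.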
# [10] = NCI Yeast Anticancer Drug Screen. Data for the wt2 strain (AID 169);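 further: 0% = growth of vehicle-treated yeast cultures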; conditions: S. cerevisiae wt2 strain growth inhibition, stronger effect = higher value
# Outline: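 Read-out: growth inhibition versus vehicle-treated control cultures after compound exposure of the yeast strain.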
# [11] = NCI Yeast Anticancer Drug Screen. Data for the mlh1 strain (AID 171);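 further: 0% = growth of vehicle-treated control cultures of the same strain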; conditions: S. cerevisiae mlh1 strain growth inhibition, stronger effect = higher value
# Outline: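 Read-out: growth inhibition versus vehicle controls. Strain: engineered yeast with a defined DNA repair or cell cycle defect, compound-treated.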
# [12] = NCI Yeast Anticancer Drug Screen. Data for the sgs1 strain (AID 173);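 further: 0% = growth of vehicle-only control cultures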; conditions: S. cerevisiae sgs1 mutant, stronger effect = higher value
# Outline: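 Read-out: yeast growth inhibition relative to vehicle controls, following compound exposure of a strain with a defined DNA repair/cell cycle alteration.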
# [13] = NCI Yeast Anticancer Drug Screen. Data for the mlh1 rad18 strain (AID 175); conditions: S. cerevisiae mlh1 rad18 strain growth inhibition, stronger effect = higher value
# Outline: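 Yeast w/ defined DNA-repair lesions; compound exposure; growth vs vehicle controls → % inhibition.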
# [14] = NCI Yeast Anticancer Drug Screen. Data for the rad18 strain (AID 177); conditions: S. cerevisiae rad18 mutant growth inhibition, stronger effect = higher value
# Outline: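 Readout: growth inhibition vs vehicle controls. Cells: genetically altered yeast strain, DNA repair defect.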
# [15] = NCI Yeast Anticancer Drug Screen. Data for the rad14 strain (AID 159);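 further: 0% = growth of vehicle-treated control cultures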; conditions: S. cerevisiae rad14 strain growth inhibition, stronger effect = higher value
# Outline: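 Screen for anticancer potential: a yeast strain altered in DNA damage repair is grown with compound, and reduced growth is quantified against vehicle controls.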
# [16] = NCI Yeast Anticancer Drug Screen. Data for the CLN2oe strain (AID 163);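 further: 0% = growth of vehicle-only control cultures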; conditions: S. cerevisiae CLN2oe strain, stronger effect = higher value
# Outline: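 Read-out: yeast growth inhibition, expressed relative to vehicle-only controls. The strain bears an engineered cell-cycle alteration.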
# [17] = at 5.0 µM (retest, dose inferred, filed as 0.5)
# [18] = at 50.0 µM (retest, dose inferred, filed as 5.0)
structure (smiles),measurement,setting,value
OC(c1ccc(Br)cc1)C(Cl)(Cl)Cl (stereo unspecified),growth inhibition,[1]; at 1.2 µM,-5%
same,growth inhibition,[1]; at 3.7 µM,-1%
same,growth inhibition,[1]; at 11.0 µM,5%
same,growth inhibition,[1]; at 33.0 µM,87% (active)
same,growth inhibition,[1]; at 100.0 µM,98% (active)
same,growth inhibition,[2]; at 1.2 µM,-13%
same,growth inhibition,[2]; at 3.7 µM,-11%
same,growth inhibition,[2]; at 11.0 µM,-1%
same,growth inhibition,[2]; at 33.0 µM,89% (active)
same,growth inhibition,[2]; at 100.0 µM,99% (active)
same,growth inhibition,[3]; at 1.2 µM,4%
same,growth inhibition,[3]; at 3.7 µM,3%
same,growth inhibition,[3]; at 11.0 µM,4%
same,growth inhibition,[3]; at 33.0 µM,38%
same,growth inhibition,[3]; at 100.0 µM,95% (active)
same,growth inhibition,[4]; at 1.2 µM,20%
same,growth inhibition,[4]; at 3.7 µM,-1%
same,growth inhibition,[4]; at 11.0 µM,5%
same,growth inhibition,[4]; at 33.0 µM,89% (active)
same,growth inhibition,[4]; at 100.0 µM,100% (active)
same,growth inhibition,[5]; at 1.2 µM,16%
same,growth inhibition,[5]; at 3.7 µM,14%
same,growth inhibition,[5]; [17],71% (active)
same,growth inhibition,[5]; at 11.0 µM,21%
same,growth inhibition,[5]; at 33.0 µM,84% (active)
same,growth inhibition,[5]; [18],99% (active)
same,growth inhibition,[5]; at 50.0 µM,81.2% (active)
same,growth inhibition,[5]; at 100.0 µM,97% (active)
same,growth inhibition,[6]; at 1.2 µM,-19%
same,growth inhibition,[6]; at 3.7 µM,-19%
same,growth inhibition,[6]; [17],89% (active)
same,growth inhibition,[6]; at 11.0 µM,-1%
same,growth inhibition,[6]; at 33.0 µM,92% (active)
same,growth inhibition,[6]; [18],99% (active)
same,growth inhibition,[6]; at 50.0 µM,86.8% (active)
same,growth inhibition,[6]; at 100.0 µM,99% (active)
same,growth inhibition,[7]; [17],3%
same,growth inhibition,[7]; [18],97% (active)
same,growth inhibition,[7]; at 50.0 µM,84.5% (active)
same,growth inhibition,[8]; [17],68%
same,growth inhibition,[8]; [18],98% (active)
same,growth inhibition,[8]; at 50.0 µM,80.8% (active)
same,growth inhibition,[9]; at 1.2 µM,-17%
same,growth inhibition,[9]; at 3.7 µM,15%
same,growth inhibition,[9]; [17],-15%
same,growth inhibition,[9]; at 11.0 µM,3%
same,growth inhibition,[9]; at 33.0 µM,91% (active)
same,growth inhibition,[9]; [18],97% (active)
same,growth inhibition,[9]; at 50.0 µM,81.7% (active)
same,growth inhibition,[9]; at 100.0 µM,99% (active)
same,growth inhibition,[10]; at 1.2 µM,-17%
same,growth inhibition,[10]; at 3.7 µM,-15%
same,growth inhibition,[10]; at 11.0 µM,-21%
same,growth inhibition,[10]; at 33.0 µM,78% (active)
same,growth inhibition,[10]; at 100.0 µM,98% (active)
same,growth inhibition,[11]; at 1.2 µM,-10%
same,growth inhibition,[11]; at 3.7 µM,-18%
same,growth inhibition,[11]; at 11.0 µM,-6%
same,growth inhibition,[11]; at 33.0 µM,80% (active)
same,growth inhibition,[11]; at 100.0 µM,97% (active)
same,growth inhibition,[12]; at 1.2 µM,11%
same,growth inhibition,[12]; at 3.7 µM,5%
same,growth inhibition,[12]; at 11.0 µM,14%
same,growth inhibition,[12]; at 33.0 µM,84% (active)
same,growth inhibition,[12]; at 100.0 µM,98% (active)
same,growth inhibition,[13]; [17],62%
same,growth inhibition,[13]; [18],99% (active)
same,growth inhibition,[13]; at 50.0 µM,76.2% (active)
same,growth inhibition,[14]; at 1.2 µM,4%
same,growth inhibition,[14]; at 3.7 µM,4%
same,growth inhibition,[14]; at 11.0 µM,32%
same,growth inhibition,[14]; at 33.0 µM,90% (active)
same,growth inhibition,[14]; at 100.0 µM,98% (active)
CNC(=O)OCC1C2=C(C(=O)C(C)=C(N)C2=O)N2CC3C(N3C)C12OC (stereo unspecified),growth inhibition,[1]; at 1.2 µM,8%
same,growth inhibition,[1]; at 3.7 µM,50%
same,growth inhibition,[1]; at 11.0 µM,52%
same,growth inhibition,[1]; at 33.0 µM,49%
same,growth inhibition,[1]; at 100.0 µM,72% (active)
same,growth inhibition,[2]; at 1.2 µM,-2%
same,growth inhibition,[2]; at 3.7 µM,4%
same,growth inhibition,[2]; at 11.0 µM,4%
same,growth inhibition,[2]; at 33.0 µM,2%
same,growth inhibition,[2]; at 100.0 µM,17%
same,growth inhibition,[3]; at 1.2 µM,0%
same,growth inhibition,[3]; at 3.7 µM,10%
same,growth inhibition,[3]; at 11.0 µM,22%
same,growth inhibition,[3]; at 33.0 µM,30%
same,growth inhibition,[3]; at 100.0 µM,41%
same,growth inhibition,[5]; at 1.2 µM,-12%
same,growth inhibition,[5]; at 3.7 µM,6%
same,growth inhibition,[5]; [17],37%
same,growth inhibition,[5]; at 11.0 µM,15%
same,growth inhibition,[5]; at 33.0 µM,22%
same,growth inhibition,[5]; [18],63%
same,growth inhibition,[5]; at 50.0 µM,51.6%
same,growth inhibition,[5]; at 100.0 µM,52%
same,growth inhibition,[6]; at 1.2 µM,-14%
same,growth inhibition,[6]; at 3.7 µM,2%
same,growth inhibition,[6]; [17],20%
same,growth inhibition,[6]; at 11.0 µM,-1%
same,growth inhibition,[6]; at 33.0 µM,16%
same,growth inhibition,[6]; [18],61%
same,growth inhibition,[6]; at 50.0 µM,55%
same,growth inhibition,[6]; at 100.0 µM,49%
same,growth inhibition,[15]; at 1.2 µM,-18%
same,growth inhibition,[15]; at 3.7 µM,-9%
same,growth inhibition,[15]; at 11.0 µM,0%
same,growth inhibition,[15]; at 33.0 µM,14%
same,growth inhibition,[15]; at 100.0 µM,46%
same,growth inhibition,[7]; [17],30%
same,growth inhibition,[7]; [18],64%
same,growth inhibition,[7]; at 50.0 µM,42.1%
same,growth inhibition,[16]; at 1.2 µM,20%
same,growth inhibition,[16]; at 3.7 µM,22%
same,growth inhibition,[16]; at 11.0 µM,17%
same,growth inhibition,[16]; at 33.0 µM,35%
same,growth inhibition,[16]; at 100.0 µM,37%
same,growth inhibition,[8]; [17],10%
same,growth inhibition,[8]; [18],44%
same,growth inhibition,[8]; at 50.0 µM,43.1%
same,growth inhibition,[9]; at 1.2 µM,1%
same,growth inhibition,[9]; at 3.7 µM,-4%
same,growth inhibition,[9]; [17],20%
same,growth inhibition,[9]; at 11.0 µM,-5%
same,growth inhibition,[9]; at 33.0 µM,9%
same,growth inhibition,[9]; [18],43%
same,growth inhibition,[9]; at 50.0 µM,29.4%
same,growth inhibition,[9]; at 100.0 µM,23%
same,growth inhibition,[10]; at 1.2 µM,-33%
same,growth inhibition,[10]; at 3.7 µM,-40%
same,growth inhibition,[10]; at 11.0 µM,-39%
same,growth inhibition,[10]; at 33.0 µM,-5%
same,growth inhibition,[10]; at 100.0 µM,21%
same,growth inhibition,[11]; at 1.2 µM,-17%
same,growth inhibition,[11]; at 3.7 µM,-4%
same,growth inhibition,[11]; at 11.0 µM,-6%
same,growth inhibition,[11]; at 33.0 µM,14%
same,growth inhibition,[11]; at 100.0 µM,39%
same,growth inhibition,[12]; at 1.2 µM,4%
same,growth inhibition,[12]; at 3.7 µM,8%
same,growth inhibition,[12]; at 11.0 µM,18%
same,growth inhibition,[12]; at 33.0 µM,29%
same,growth inhibition,[12]; at 100.0 µM,54%
same,growth inhibition,[13]; [17],63%
same,growth inhibition,[13]; [18],92% (active)
same,growth inhibition,[13]; at 50.0 µM,67.4%
same,growth inhibition,[14]; at 1.2 µM,12%
same,growth inhibition,[14]; at 3.7 µM,13%
same,growth inhibition,[14]; at 11.0 µM,39%
same,growth inhibition,[14]; at 33.0 µM,73% (active)
same,growth inhibition,[14]; at 100.0 µM,86% (active)

# Source: PubChem BioAssay (NCI)
